Tests used:
Conditions in all cases: concentration: 1 μM, replicates: in singlicate; n = 1
[1] = system: CAMK1
[2] = system: CAMK2A
[3] = system: CAMK2B
[4] = system: CAMK2D
[5] = system: CAMK2G
[6] = system: CAMK4
[7] = system: CAMKK1
[8] = system: CAMKK2
[9] = system: CASK
[10] = system: T1, CDC2L1
T1 construct: gene CDK11B

[11] = system: CDC2L2
[12] = system: T2, CDC2L5
T2 construct: gene CDK13

[13] = system: T3, CDK11
T3 construct: gene CDK19

[14] = system: CDK2
[15] = system: CDK3
[16] = system: CDK4-cyclinD1
[17] = system: CDK4-cyclinD3
[18] = system: CDK4
[19] = system: CDK5
[20] = system: CDK7
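Note: KINOMEscan kinase panel screen.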

| Compound | %Inh [1] [%] | %Inh [2] [%] | %Inh [3] [%] | %Inh [4] [%] | %Inh [5] [%] | %Inh [6] [%] | %Inh [7] [%] | %Inh [8] [%] | %Inh [9] [%] | %Inh [10] [%] | %Inh [11] [%] | %Inh [12] [%] | %Inh [13] [%] | %Inh [14] [%] | %Inh [15] [%] | %Inh [16] [%] | %Inh [17] [%] | %Inh [18] [%] | %Inh [19] [%] | %Inh [20] [%] |
| --- | --- | --- | --- | --- | --- | --- | --- | --- | --- | --- | --- | --- | --- | --- | --- | --- | --- | --- | --- | --- |
| CN(C)CCNS(=O)(=O)c1ccc(-c2ccnc3[nH]ccc23)cc1 [GSK977620] | 50 | 0 | 0 | 0 | 5 | 57 | 0 | 0 | 3 | 0 | 0 | 0 | 5 | 0 | 0 | 0 | 0 | 11 | 0 | 45 |
| CC(C)c1nc(-c2cccc(NS(=O)(=O)c3c(F)cccc3F)c2)c(-c2ccnc(Nc3ccc(N4CCOCC4)nc3)n2)s1.Cl [GSK1723980] | 47 | 0 | 0 | 2 | 10 | 0 | 14 | 6 | 92.1 | 0 | 0 | 79 | 0 | 99.1 | 99.7 | 96.2 | 56 | 94.4 | 98.9 | 62 |
| COc1ccc(C)c(Nc2ccnc(Nc3ccc(-c4cnc[nH]4)cc3)n2)c1.Cl [GW784041] | 17 | 0 | 1 | 22 | 0 | 30 | 19 | 0 | 0 | 8 | 16 | 0 | 2 | 0 | 3 | 0 | 0 | 0 | 0 | 0 |
| Cc1ccccc1CC(=O)N1CCc2cc(-c3cn(C)c4ncnc(N)c34)ccc21 [GSK2603346] | 16 | 0 | 0 | 0 | 5 | 5 | 0 | 0 | 0 | 0 | 3 | 0 | 81 | 6 | 2 | 0 | 0 | 29 | 0 | 0 |
| CN1CCN(Cc2ccc(NC(=O)Nc3ccc(N(C)c4ccnc(Nc5ccc(CS(C)(=O)=O)cc5)n4)cc3)cc2)CC1.Cl [GW827654] | 28 | 0 | 0 | 9 | 15 | 0 | 95.4 | 28 | 3 | 33 | 38 | 99.8 | 60 | 16 | 0 | 50 | 97.8 | 65 | 58 | 53 |
| CN(C)CCOc1ccc(-c2cc(-c3ccc(Cl)c(O)c3)c(-c3ccncc3)[nH]2)cc1.Cl.Cl [SB-684387] | 24 | 0 | 0 | 13 | 19 | 0 | 25 | 21 | 17 | 0 | 14 | 0 | 6 | 0 | 0 | 9 | 15 | 39 | 0 | 21 |
| COc1cc(Nc2nccc(N3CCC(NS(=O)(=O)c4ccc(NC(C)=O)cc4)CC3)n2)cc(OC)c1OC [GSK1379825] | 37 | 0 | 0 | 7 | 12 | 0 | 23 | 8 | 19 | 0 | 0 | 0 | 0 | 0 | 7 | 16 | 0 | 0 | 0 | 0 |
| Cc1ccc(NC(=O)c2ccnc(N3CCCCC3)c2)cc1-c1ccc(C(=O)NCC2CC2)cc1 [GW775610] | 0 | 0 | 0 | 0 | 0 | 10 | 0 | 0 | 0 | 6 | 0 | 0 | 0 | 36 | 0 | 20 | 0 | 0 | 8 | 0 |
| Cc1cc(-c2ccnc(Nc3cccc(C#N)c3)n2)cc(C)c1O [GSK1440913] | 24 | 13 | 11 | 31 | 39 | 0 | 24 | 30 | 0 | 41 | 51 | 0 | 0 | 68 | 30 | 42 | 22 | 0 | 18 | 61 |
| CCOc1nccc(-c2c(-c3ccc(F)cc3)ncn2C2CCNCC2)n1 [SB-249175] | 0 | 0 | 0 | 0 | 0 | 11 | 1 | 15 | 0 | 3 | 13 | 34 | 12 | 5 | 0 | 33 | 10 | 26 | 12 | 24 |
| Cn1cc(-c2ccc3c(c2)CCN3C(=O)Cc2cc(F)cc(F)c2F)c2c(N)ncnc21 [GSK2634140] | 15 | 0 | 0 | 0 | 11 | 0 | 27 | 1 | 3 | 0 | 19 | 0 | 86 | 8 | 45 | 0 | 0 | 26 | 0 | 0 |
| Cc1ccc(-c2ccc3occ(-c4ccc(S(C)=O)cc4)c3c2)nn1 (stereo not drawn) | 0 | 0 | 0 | 7 | 0 | 18 | 11 | 20 | 0 | 0 | 0 | 24 | 29 | 36 | 4 | 0 | 0 | 0 | 0 | 0 |
| Cl.Cl.NCC(NC(=O)c1cc(-c2cccnc2)c(-c2ccnc3[nH]ccc23)s1)c1ccccc1 (stereo not drawn) [GSK1323434] | 32 | 0 | 0 | 8 | 14 | 0 | 14 | 24 | 30 | 0 | 9 | 0 | 8 | 3 | 26 | 39 | 0 | 79 | 0 | 50 |
| O=C(O)C(F)(F)F.O=c1[nH]ccc2nc(N[C@@H]3CCNC3)nc(Nc3ccc4c(c3)S(=O)(=O)CC4)c12 [GSK2181306] | 82 | 59 | 23 | 55 | 52 | 98.5 | 92.1 | 40 | 15 | 0 | 0 | 0 | 0 | 62 | 53 | 90.6 | 69 | 50 | 76 | 85 |
| CCNc1nccc(-c2c(-c3ccc(F)cc3)ncn2C2CCN(C)CC2)n1 | 0 | 18 | 0 | 16 | 8 | 0 | 12 | 9 | 0 | 7 | 16 | 0 | 19 | 0 | 0 | 0 | 0 | 0 | 0 | 0 |
| Cc1cccc(Nc2nc(NCCN)ncc2C(N)=O)c1 [GSK1292139] | 59 | 0 | 0 | 14 | 27 | 0 | 18 | 28 | 13 | 0 | 18 | 0 | 0 | 0 | 5 | 0 | 6 | 35 | 0 | 24 |
| Cc1nn2c(=O)cc(N3CCO[C@H](C)C3)nc2n1Cc1cccc(Cl)c1Cl [GSK2373693] | 0 | 0 | 0 | 10 | 5 | 5 | 20 | 2 | 75 | 0 | 4 | 0 | 3 | 54 | 76 | 53 | 2 | 13 | 0 | 0 |
| CCn1c(-c2nonc2N)nc2c(-c3ccccc3)ncc(OCCCN)c21.O=C(O)C(F)(F)F.O=C(O)C(F)(F)F [GSK260205] | 7 | 0 | 0 | 14 | 14 | 8 | 0 | 0 | 1 | 0 | 0 | 0 | 0 | 0 | 0 | 0 | 0 | 0 | 0 | 0 |
| COc1cccc(NC(=O)NCCNc2ccnc(Nc3ccc(F)cc3)n2)c1 [GSK1379879] | 7 | 0 | 0 | 0 | 14 | 0 | 13 | 3 | 0 | 0 | 27 | 0 | 22 | 0 | 0 | 9 | 1 | 0 | 0 | 0 |
| Cl.O=C(Nc1ccc(Oc2ccc3[nH]c(NC(=O)c4ccco4)nc3c2)cc1)Nc1cc(C(F)(F)F)ccc1F [GW683134] | 0 | 0 | 0 | 0 | 0 | 0 | 0 | 0 | 50 | 0 | 1 | 0 | 88 | 0 | 9 | 0 | 0 | 4 | 0 | 78 |
| CC(C)(C)c1ccc(C(=O)Nc2cn3cc(-n4ccnc4)ccc3n2)cc1 | 32 | 18 | 0 | 0 | 12 | 0 | 6 | 7 | 8 | 3 | 1 | 7 | 1 | 12 | 0 | 0 | 0 | 0 | 8 | 4 |
